The list is not random: actives were taken first. Their share in the collection is about 2.4%.
Cruzain Triton: blocks cruzain activity in presence of Triton detergent | Potency, µM, without a hit: max response, negative = inhibition, most hits filed as inhibitors | 200,000 tested, 0.43% active | purified cruzain, Z-FR-AMC fluorescence, 0.01% Triton;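 note: plate controls were neutral wells for no effect and buffer without enzyme for full effect; nearly all actives have a fitted effect of over 40% in size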
Target sequence (P25779 123-467 limits assumed): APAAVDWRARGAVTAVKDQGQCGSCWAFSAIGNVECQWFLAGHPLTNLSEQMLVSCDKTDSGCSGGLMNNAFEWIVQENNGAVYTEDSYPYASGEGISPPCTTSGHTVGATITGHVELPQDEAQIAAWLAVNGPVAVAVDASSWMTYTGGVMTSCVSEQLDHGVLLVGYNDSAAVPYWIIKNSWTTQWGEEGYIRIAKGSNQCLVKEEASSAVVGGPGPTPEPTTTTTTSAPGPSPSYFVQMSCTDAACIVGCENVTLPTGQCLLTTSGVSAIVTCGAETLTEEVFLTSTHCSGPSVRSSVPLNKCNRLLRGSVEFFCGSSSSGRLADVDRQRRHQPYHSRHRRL
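Steps: dispense cruzain (1.5 nM final) in acetate buffer pH 5.5 with DTT and 0.01% Triton X-100; pin-transfer compounds; incubate 15 min RT; add Z-FR-AMC (2 uM final); read fluorescence every 30 s, using the 60 s intensity change.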
Cruzain inh noDet: cruzain (T. cruzi) inhibition without detergent. Potency, µM, for inactives: max response, negative = inhibition, most hits filed as inhibitors. purified cruzain, Z-FR-AMC fluorescence, no detergent. 200,000 tested, 2.3% active;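 note: plate controls were enzyme without inhibitor for no effect and buffer without enzyme for full effect; nearly all actives have a fitted effect of over 40% in size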
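Detergent-free condition (0.00005% Triton X-100) in acetate buffer pH 5.5 with DTT. 1.5 nM enzyme and compound were pre-mixed 15 min, then 2 uM Z-FR-AMC substrate added; reaction progress from fluorescence change between first and third reads (60 s).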
Starred values were filed as active, the others as inactive; ? = inconclusive. Calls come from the whole dose curve; as a rule, active = well fitted curve in the direction sought with a large enough effect; inconclusive = small, poorly fitted or top-dose-only effect, or another doubt; inactive = no such curve, though single readings can be large; an effect the other way counts as inactive or inconclusive. Potency is the fitted concentration of half-maximal effect.

SMILES	Cruzain Triton	Cruzain inh noDet
Cc1ccc(S(=O)(=O)c2c(Nc3cc(F)ccc3F)sc(C(=O)c3ccc(F)cc3)c2N)cc1	-5%	3.2µM*
CN(C)c1ccc(-c2cncnc2-n2ccnc2)cc1	4%	-15%
CCOc1ccc(NC(=O)c2ccc3[nH]c(C)c(C)c3c2)cc1	-8%	-19%
COc1cc(/C=C(/C#N)C(=O)NCCc2c[nH]c3ccccc23)ccc1OCc1ccccc1F	5%	7.9µM*
Cc1ccc(NC(=O)CN2C(=O)NC3(CCC(C)CC3)C2=O)c(Cl)c1 (configuration not stated)	3%	-14%
CCOC(=O)N/N=C/c1c(C)nn(-c2ccccc2Cl)c1Cl	-4%	-2%
CCS(=O)(=O)N1CCC(n2c(C(F)(F)F)nc3cccnc32)CC1	1%	-12%
COc1ccc(/C=N/NC(=S)Nc2ccccc2[N+](=O)[O-])cc1O	-8%	-9%
O=C(Cn1cc(C(=O)C2CC2)c2ccccc21)Nc1ccc(Br)cc1	0%	2%
COc1ccccc1-c1csc(NC(=O)c2cc(-c3cccs3)nc3ccccc23)n1	-3%	4µM*
OC[C@@H]1[C@@H](c2ccc(F)cc2)C(c2ccc(F)cc2)=NN1c1ccccc1	-3%	20µM*
CCOC(=O)N1CCN(C(=O)Cc2ccc(Cl)cc2)CC1	7%	-2%
COc1cccc(-c2csc(N3CCN(S(=O)(=O)c4ccc(F)cc4)CC3)n2)c1	0%	25µM*
Cc1cccc(N2CCN(C(=O)CCc3nnc4n(CC(C)C)c(=O)c5ccccc5n34)CC2)c1C	0%	-3%
CCOc1ccc(NC(=O)Cn2cc(S(=O)(=O)N3CCN(c4ccccc4F)CC3)c3ccccc3c2=O)cc1	-2%	16µM*
CCOc1ccc(N(C)S(=O)(=O)c2c(C(=O)N3CCC(C)CC3)c(C)n(C)c2C)cc1	0%	?
O=C(CSc1nnc(SCc2cccc3ccccc23)s1)c1ccc2c(c1)OCO2	-2%	25µM*
CCc1ccc(NC(=O)CC2C(=O)N(c3cccc(C)c3)C(=O)N2Cc2ccco2)cc1 (configuration not stated)	-5%	3%
COc1ccc(-c2csc(Nc3cccnc3)n2)cc1	11%	?
Cc1cc(C)nc(NC(=NCCc2c[nH]c3ccccc23)NC(=O)Nc2ccc(Cl)cc2)n1	-1%	25µM*
Cc1cc(C)cc(NC(=O)Cn2c(=O)n(Cc3ccc4c(c3)OCO4)c(=O)c3oc4ccccc4c32)c1	1%	5%
Cc1ccc(O)c(/C=N/NC(=O)c2[nH]ncc2Br)c1	-6%	4%
CN(C)C(=O)COc1ccc2cc(-c3ccccc3)c(=O)oc2c1	28µM*	?
CC(NC(=O)CSc1nc2c(c(C(F)(F)F)n1)CCc1ccccc1-2)c1ccccc1 (configuration not stated)	-8%	-7%
COc1ccccc1/C=C(/CC(=O)NCc1ccc2c(c1)OCO2)c1nc2ccccc2s1	-4%	16µM*
SMILES	Cruzain Triton	Cruzain inh noDet
CCc1c2c(nc3ccc(OC)cc13)COC2	-1%	-3%
CC1Cc2cc(S(=O)(=O)CCC(=O)NCc3ccccc3Cl)ccc2N1C(=O)C1CC1 (configuration not stated)	-5%	0%
COc1ccccc1[C@H]1C(c2cccc(Cl)c2)=NN(c2ccccc2)[C@@H]1CO	0%	?
Cn1c(=O)c2c(-c3ccccc3)n3c4ccccc4nc(-c4ccccc4)c3c2n(C)c1=O	-1%	-2%
CCCCC(=O)Nc1nnc(S(=O)(=O)N(CC)c2cc(C)cc(C)c2)s1	-7%	-4%
O=C(CSCc1ccccc1)N/N=C/c1ccccc1OCc1ccccc1	-1%	1%
CCOC(=O)c1cc2c(=O)n3ccccc3nc2n(CCCOC)c1=NC(=O)c1c(-c2c(F)cccc2Cl)noc1C	-1%	-1%
COc1ccc(-n2c(C)nc3cc(C(=O)NC4CCCCCC4)ccc32)cc1	-2%	-11%
O=C1CC(SCc2nc3ccccc3[nH]2)C(=O)N1c1ccc(F)c(Cl)c1 (configuration not stated)	-19%	16µM*
COc1ccc(/C=C\c2onc(C)c2S(=O)(=O)N2CCC(C(=O)Nc3cccc(Cl)c3)CC2)cc1	-3%	7.9µM*
Cc1ccc(NC(=O)c2sc3ccccc3c2Cl)nc1	0%	-11%
O=C(Nc1ccccc1N1CCN(c2ccc(F)cc2)CC1)C12CC3CC(CC(C3)C1)C2	-3%	25µM*
COc1ccc(NC(=O)c2cc(S(=O)(=O)NCCC3=CCCCC3)ccc2F)cc1	0%	8%
CCCCOc1ccc(CNC(=O)c2ccc(NC(=O)N3CCSc4ncccc43)cc2)cc1	-12%	?
Cc1nc2ccc(NC(=O)N3CCCCC3)cc2nc1C	-4%	-14%

Screens from PubChem.
